Rows were chosen to be rich in hits. Some 1.3% of all compounds tested hit in one or more screens of this group.
Sa ugtP lethal: compounds lethal to S. aureus RN4220 ugtP deletion mutant | OD600 growth, 16 h | growth inhibition, % (test concentration not listed) | actives 0.54% (n = 330,000); in the data active means growth inhibition above about 68%;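 further: plate controls were untreated wells for no effect and antibiotic for full effect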
MazEF act: increases E. coli MazEF RNase cleavage of RNA; actives 0.32% (n = 350,000); FAM/BHQ RNA-DNA oligo cleavage fluorescence, 5 h; P0AE70; AID 504720; activation, % at 20 µM; in the data active means activation above about 50%
PfHsp40 yeast: restores yeast growth despite PfHsp40 toxicity; actives 0.68% (n = 340,000); AID 504582; S. cerevisiae expressing PfHsp40, growth rescue, ATP luminescence; growth rescue, % at 12.5 µM; in the data active means growth rescue above about 28%, passing the limit was not always enough; inconclusive means no clear call, values can overlap the other calls;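 further: yeast W303a lacking pdr1 and pdr3 grown in galactose medium; growth measured after three days at 30 °C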
TcdB GH inh: inhibitors of Clostridioides difficile toxin B glycohydrolase; P18177; TcdB glycohydrolase enzymatic assay, plate reader; inhibition, % at 9.99 µM; AID 652162; actives 0.24% (n = 350,000); in the data active means inhibition above about 10%
Mtb hypoxia inh: Mtb hypoxia fluorescent reporter inhibition. actives 0.1% (n = 300,000). AID 1159583. M. tuberculosis hypoxia-regulated fluorescent reporter, fluorescence. fluorescence inhibition, % (test concentration not listed); in the data active means fluorescence inhibition mostly above about 23%, no sharp cut-off; inactive means mostly below about 17%
Sa RN4220 lethal: S. aureus RN4220 growth inhibition | OD600, 16 h | inhibition, % (test concentration not listed) | actives 0.33% (n = 330,000); in the data active means inhibition above about 85%;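 further: plate controls were untreated cells for no effect and reference antibiotic for full effect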
* = called active by the depositor; ? = inconclusive; . = no result given; ! = not active in a repeat.

SMILES	Sa ugtP lethal	MazEF act	PfHsp40 yeast	TcdB GH inh	Mtb hypoxia inh	Sa RN4220 lethal
CCOc1cc([N+](=O)[O-])cc(/C=N/NC(=O)c2c(-c3ccccc3)noc2C)c1O	.	2	261*	.	.	.
Cc1ccc(C=NNc2ccnc3cc(Cl)ccc23)c(C)c1	101*	.	.	.	7	99*
Cn1c(=O)c2c(ncn2CC(=O)Nc2nc(-c3ccccc3Cl)cs2)n(C)c1=O	-12	74*	-1	.	-10	-5
Cc1cccc(C)c1NC(=O)c1nc(S(=O)(=O)Cc2ccccc2)ncc1Cl	.	29	98*	1	.	.
CCOc1cc(N2CCOCC2)c(OCC)cc1NC(=O)COC(=O)c1ccc([N+](=O)[O-])o1	-5	4	82*	-2	.	9
O=C(O)c1ccccc1Nc1ccc([N+](=O)[O-])cc1C(=O)O	.	-3	0	2	.	.
Cc1cc(C)c(S(=O)(=O)N2CCC(C(=O)NCc3ccncc3)CC2)c(C)c1	5	5	0	0	9	3
O=[N+]([O-])c1ccccc1-c1cc(-c2cc(Cl)ccc2O)n[nH]1	6	17	145*	.	12	-10
COc1ccccc1OCCNc1ccc(S(=O)(=O)N2CCCC2)cn1	6	167*	0	0	7	3
Cc1cc(C)n(-c2nc3ccccc3nc2Nc2ccc3c(c2)OCO3)n1	9	-8	-1	-1	0	-12
[O-][n+]1c2ccccc2c2n1CCN1CCOC21c1ccc(Cl)cc1 (configuration not stated)	69	1	-1	.	66*	47
CCN(CC)c1ccc(/C=N/NC(=O)c2c(Cl)cnn2C)c(O)c1	.	-4	546*	.	.	.
COc1ccc(-c2c(C)oc3ccc(C)cc23)cc1	84*	-8	0	.	2	6
Cc1ccc(OCC(=O)c2c(O)c3ccccc3oc2=O)cc1C	58	4	1	.	4	58
COc1cccc(-c2coc3c(C)c4oc(=O)c(CCC(=O)O)c(C)c4cc23)c1	100*	-8	-1	2	6	100*
COC(=O)c1cccc(C23CC4(C2)C(CN(Cc2ccc(C(F)(F)F)cc2)C4c2ccccc2)C3c2ccccc2)c1 (configuration not stated)	4	.	.	.	0	7
O=C1C=C(c2ccccc2)C(=O)N1Nc1ccccc1	5	5	264*	.	.	4
CC1Oc2cc3c(-c4c(O)cc(O)c5c(O)c6c(cc45)OC(C)C(C)C6=O)c(O)cc(O)c3c(O)c2C(=O)C1C (configuration not stated)	98*	4	77*	.	.	98*
CC(C)COc1ccc(CNC(=S)NCc2ccccc2)cc1	-14	-3	51*	.	6	-2
O=C(c1ccc(Cl)c(Cl)c1)N1CCC(=O)N(C(COCc2ccc(Cl)cc2)Cc2ccccc2)CC1 (configuration not stated)	-18	-3	30*	5	6	-6
Clc1cccc(CSc2nnc(-c3c[nH]c4ccccc34)o2)c1	-7	6	0	.	6	4
CS(=O)(=O)N1CCc2cc(C(=O)Nc3ccc(O)cc3)ccc21	7	3	0	25*	2	0
COC(=O)COc1ccc(-c2ccc(F)cc2)cc1C=O	4	4	63*	1	3	-3
Cc1cc(O)ccc1N=Cc1c(C(F)(F)F)[nH][nH]c1=O	4	-2	0	15*	18	5
Oc1c(Cl)cc(Cl)cc1CN1CCN(Cc2ccccc2)CC1	0	-11	0	2	-1	-3
SMILES	Sa ugtP lethal	MazEF act	PfHsp40 yeast	TcdB GH inh	Mtb hypoxia inh	Sa RN4220 lethal
COc1c(N2CCN(C(=S)NC3CC4CCC3C4)C(C)C2)c(F)cc2c(=O)c(C(=O)O)cn(C3CC3)c12 (configuration not stated)	100*	0	0	2	.	100*
CCn1nc(-c2ccccc2)c2nc3ccccc3nc21	15	786*	-1	.	.	2
COc1ccc(-c2csc(N(Cc3ccco3)C(=O)c3cccs3)n2)cc1	16	64*	3	0	11	-6
COc1ccc(N=Nc2cc(OC)c(N)cc2OC)cc1	0	9	2	10*	9	-1
CC(C)=CCC12Oc3cc(O)ccc3C1(O)Oc1cc(O)c([C@H]3C=C(C)CC(c4ccc(O)cc4O)[C@H]3C(=O)c3ccc(O)cc3O)c(O)c1C2=O (some centres not stated)	100*	33	.	.	.	96*
CCCCC(NC(=O)Cc1c(C)c2cc3c(-c4ccccc4)coc3c(C)c2oc1=O)C(=O)O (configuration not stated)	100*	-8	0	1	-4	98*
O=C(CNC(=O)c1ccccc1F)NN=Cc1cccs1	9	.	.	.	1	1
Cc1[nH]n(-c2ccccc2)c(=O)c1C=NNC(=O)C1COc2ccccc2O1 (configuration not stated)	4	.	.	.	11	22
O=C(CCC(=O)Nc1ccc(Cl)cc1Cl)NN=Cc1ccc([N+](=O)[O-])o1	100*	.	.	.	.	96*
CCCCC1CCC(c2ccc(C(N)=O)cc2)CC1 (configuration not stated)	20	3	-1	2	7	1
COc1ccc(/C=C2/Sc3ccc(C(=O)N4CCc5ccccc5C4)cc3NC2=O)cc1	-8	-11	48*	1	11	4
O=C(C[C@@H]1CC[C@H]2[C@@H](COC[C@H](O)CN2Cc2nccs2)O1)NCc1ccc(Oc2ccccc2)cc1	.	.	.	-1	.	.
C=CCn1c(Sc2ncc([N+](=O)[O-])s2)n[nH]c1=O	89*	1	0	1	11	27
C#CCOCCOCCOCCNc1nc(N2CCN(C(=O)CCCCCCCCCCNC(=O)Cn3cc(CC(C)O)nn3)CC2)nc(N2CCN(C(=O)CCCCCCCCCCNC(=O)C(CO)n3cc(CCCSC)nn3)CC2)n1 (configuration not stated)	5	.	.	.	-6	6
CC(C)(C)NC(=O)C(=O)NN=Cc1cccs1	8	.	.	.	2	6
COc1ccc(C=Nn2c(-c3n[nH]c4c3CCC4)n[nH]c2=S)c(OC)c1OC	1	.	.	.	11	4
O=[N+]([O-])c1cccc(N/N=C/c2cc([N+](=O)[O-])ccc2O)c1	.	12	-1	1	.	.
COc1ccc(Oc2cn[nH]c2-c2ccc(O)cc2O)cc1	8	12	2	.	12	-13
Cc1cccc(C(=O)NC(=S)NNC(=O)Cc2ccccc2)c1	19	7	229*	4	5	44
CCCCCn1nc(-c2ccccc2)c2nc3ccccc3nc21	.	-900	0	.	.	.
ON=Cc1cccnc1Sc1ccccc1	-1	.	.	.	0	2
CCCC(=O)NC(c1ccccc1OC)c1ccc2cccnc2c1O (configuration not stated)	22	12	374*	.	-1	14
C=CCNC(=S)NN=C(C)c1cccnc1	6	.	.	.	13	3
O=C(CNC(=O)c1ccccc1Cl)N/N=C/c1ccc2c(c1)OCO2	.	9	0	2	.	.
COc1cccc(-c2cc3onc(-c4ccccc4)c3c(=O)n2C)c1	-17	7	2	2	12	2
O=S(=O)(/C=C/c1ccccc1)NC1CCCCCCC1	-19	-5	70*	.	11	9
